Results from PubChem BioAssay.
Where “and” joins values, the source holds several entries; their conditions need not be identical. Identical values can stand only once.

experiment: binders of probe aFGF10 on microarray, primary screen, stem cell growth factor project, biochemical, small-molecule microarray, fluorescence 635/667 (AID 1071); settings: higher = more signal;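 also: score merges 667 nm spot intensity and signal to noise from triplicate slides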

Row | SMILES | composite z-score
1 | C=CCN(CCCC)C(=O)C1N(c2ccc(CCO)cc2)C(=O)C2C(C(=O)O)C3C=CC21O3 (stereo not given) | -0.883 and 0.807
2 | COC(=O)C1=C(C)N(Cc2ccccc2)C2=C3C(=O)N(c4ccccc4)C(=O)[C@@H]3[C@@](O)(C(=O)OC)C(=O)N2[C@@H]1c1ccccc1 | 0.738 and 0.591
3 | CCC[C@@H]1C[C@@]1(CCC)[C@@H](NC(=O)c1ccc(-c2ccccc2)cc1)c1cccc(Cl)c1 | -0.636 and 0.226
4 | C=CCN(C(=O)C(c1cccs1)N(C(=O)/C=C\C(=O)O)c1ccc(CCO)cc1)C(C)(C)C (stereo not given) | -0.439 and -1.66
5 | C=CCN(Cc1ccccc1)C(=O)C1N(CCCCCCO)C(=O)C2C(C(=O)O)C3C=CC21O3 (stereo not given) | -1.2 and -1.78
6 | COc1ccc(COC(=O)NN=C2C[C@@H](O)[C@@H](O)[C@@H]3[C@@H]4C(=O)N(C(C)(C)C)C(=O)[C@@H]4CC[C@H]23)cc1 | 0.799
7 | O=C1NC(=O)C2C1C=CC(C(O)c1ccc([N+](=O)[O-])cc1)N2Nc1ccc(Cl)cc1Cl (stereo not given) | 0.694 and 0.322
8 | COC(=O)C1=C(C)N(Cc2ccccc2)C2=C3C(=O)CCC[C@@H]3[C@@](O)(C(=O)OC)C(=O)N2[C@@H]1c1ccccc1 | 0.482 and 0.544
9 | C[N+](C)(C)CCCCNC(=O)[C@H]1C[C@H]2C(=O)N[C@@H](CCCC[N+](C)(C)C)C(=O)N2[C@H]1c1cccc(OCCO)c1 | 1.24 and 0.967
10 | C=CCN(CCCCC)C(=O)C1N(c2ccc(CCO)cc2)C(=O)C2C(C(=O)O)C3C=CC21O3 (stereo not given) | -0.808 and -0.367
11 | CC(C)C(=O)N[C@@H]1CCCN1C(=O)C=Cc1ccccc1 | 0.405
12 | C[C@@H](ON=C1[C@H]2CCn3c(=O)n(-c4ccccc4)c(=O)n3[C@H]2[C@H](O)[C@@H]2O[C@H]12)c1cn([C@H](CO)Cc2ccccc2)nn1 | 0.449
13 | C=CCN1C(=O)[C@]2(O[C@H](CCn3cc(CCO)nn3)[C@@H]([Si](C)(C)c3ccc(OC)cc3)[C@@H]2C)c2cc(N3C(=O)c4cccc5cccc3c45)ccc21 | 0.678 and 0.735
14 | COC(=O)[C@@]1(Cc2ccc(F)cc2)[C@H]2c3cc(C(=O)N4CCCC4)n(Cc4c(CO)[nH]cc(C)c4=O)c3C[C@H]2CN1C(=O)c1ccccc1 | 1.22 and 0.774
15 | C=CCN(CCCCC)C(=O)C1N(c2c(Cl)cccc2CO)C(=O)C2C(C(=O)O)C3C=CC21O3 (stereo not given) | -1.66 and -1.11
16 | C=CCN(C(=O)C1N(c2c(Cl)cccc2CO)C(=O)C2C(C(=O)O)C3C=CC21O3)C(C)(C)C (stereo not given) | -0.782 and -0.419
17 | COC(=O)[C@@]1(Cc2ccc(OC)cc2)[C@H]2c3cc(C(=O)N(C)C)n(Cc4ccc(O)c(OC)c4)c3C[C@H]2CN1C(=O)c1ccccc1 | 0.123 and 1.17
18 | C=CCN(C(=O)C1N(C(C)(C)CO)C(=O)C2C(C(=O)O)C3C=CC21O3)c1ccc(OC)cc1 (stereo not given) | -1.49 and -0.243
19 | C[N+](C)(C)CCCCNC(=O)[C@@H]1C[C@@H]2C(=O)N[C@@H](CCCC[N+](C)(C)C)C(=O)N2[C@@H]1c1cccc(OCCO)c1 | 1.07 and 1.2
20 | CCCC[C@@H]1CN2[C@@H](CC[C@@H](C)[C@@H]2c2ccc(Br)cc2)C(=O)O1 | 0.458 and 0.656

Row | SMILES | composite z-score
21 | CCN1C(=O)[C@H]2[C@H]3[C@H](O)[C@H](O)CC(=NOC)[C@@H]3CC[C@H]2C1=O | 0.369
22 | C=C[C@H](OC)[C@@H](O)c1ccc(OCCO)cc1 | -1.19 and -0.295
23 | COC(=O)C1=C(C)N(Cc2ccccc2)[C@]23O[C@](C(=O)OC)(C(=O)N2[C@@H]1c1ccccc1)[C@@H](c1ccccc1)[C@@H]3C(=O)c1ccccc1 | 0.236 and 0.391
24 | CCOC(=O)[C@@H]1CC=C2CC1C(=O)N1CCC[C@@H]1[C@H]2O[Si](C)(C)C(C)(C)C (stereo not given in full) | -0.833 and -1.22
25 | CCOC(=O)[C@@H]1CC2O[C@]23C[C@@H]1C(=O)N1CCC[C@@H]1[C@H]3O[Si](C)(C)C(C)(C)C (stereo not given in full) | -0.235 and -0.144
26 | Cc1ccc(S(=O)(=O)OC[C@@H]2CN3[C@@H](CC[C@@H](C)[C@@H]3c3ccc(Br)cc3)C(=O)O2)cc1 | 0.251 and 0.369
27 | COC(=O)C1=C(C)N(Cc2ccccc2)[C@]23O[C@](C(=O)OC)(C(=O)N2[C@@H]1c1ccccc1)[C@H]1C(=O)N(c2ccccc2)C(=O)[C@H]13 | -0.116 and 0.883
28 | CCOC(=O)c1ccc(NC(=O)O[C@H]2[C@H](OC(=O)Nc3ccccc3)[C@H](OC(=O)Nc3ccccc3)[C@@H](OC)O[C@@H]2CO)cc1 | 1.2 and 0.986
29 | C[N+](C)(C)CCCCCCNC(=O)[C@H]1C[C@H]2C(=O)N[C@@H](CCCC[N+](C)(C)C)C(=O)N2[C@H]1c1ccc(O)cc1 | 0.105 and 0.129
30 | Cc1ccc(S(=O)(=O)N[C@@H]2COC(=O)CC=C[C@@H](C)[C@@H]3C=C[C@H](O)[C@@H](COC(=O)CC=C[C@H]2C)O3)cc1 | 0.0127 and 0.11
31 | CCCNC(=O)OC[C@H]1O[C@H](CCON=C(C)CCC(=O)OC[C@H]2O[C@H](C#Cc3ccccc3)C=C[C@@H]2Oc2ccc(C)cc2)C=C[C@@H]1Oc1ccc(OC)cc1 | -0.187
32 | C=CCN(CCCC)C(=O)C1N(C(C)(C)CO)C(=O)C2C(C(=O)O)C3C=CC21O3 (stereo not given) | -1.94 and -1.01
33 | C=C[C@@H](C)[C@H](O)c1ccc(O)c2ccccc12 | -0.455 and -0.788
34 | C=CCN(Cc1ccccc1)C(=O)C1N(C(C)(C)CO)C(=O)C2C(C(=O)O)C3C=CC21O3 (stereo not given) | -2.12 and -0.387
35 | C=CC[C@H](O)c1ccc(OCCO)cc1 | -1.16 and -0.746
36 | C=CCN(C(=O)C(c1cccs1)N(C(=O)/C=C\C(=O)O)c1ccc(CCO)cc1)c1ccc(OC)cc1 (stereo not given) | -1.73 and -1.74
37 | C=CC[C@@H](O)c1ccc(OCCO)cc1 | -0.0284 and -0.887
38 | C=CCN(C(=O)C1N(CCCCCCO)C(=O)C2C(C(=O)O)C3C=CC21O3)c1ccc(OC)cc1 (stereo not given) | -2.33 and -1.4
39 | COC(=O)C1=C(C)N(Cc2ccccc2)C2=C(C(=O)c3ccccc3)[C@H](c3ccccc3)[C@@](O)(C(=O)OC)C(=O)N2[C@@H]1c1ccccc1 | 0.429 and 0.387
40 | Cc1ccc(S(=O)(=O)N[C@H]2COC(=O)[C@@H](C)COC(=O)[C@H](C)NC(=O)CC=C[C@H]2C)cc1 | 0.604
